High-throughput results as filed in PubChem.
Sampled rows, rich in hits. Any-hit rate of the full collection: about 4.6%.
V-ATPase pHluor: yeast V-ATPase proton transport regulation by pHLuorin | S. cerevisiae, pHLuorin cytosolic pH fluorescence | response, % at 10 µM | 350,000 compounds, 0.37% hits | AID 504577; in the data active means response mostly above about 7.3%, no sharp cut-off; inactive means mostly below about 5.4%; further: actives read high
tim23-1 inh: inhibits growth of tim23-1 mutant yeast. S. cerevisiae tim23-1 growth, BacTiter-Glo luminescence, 24 h. inhibition, % at 20 µM. 330,000 compounds, 1.3% hits;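 active means growth inhibition of the mutant yeast at or above 50%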;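 further: temperature-sensitive mutant grown at 25 °C; plate controls were DMSO-treated mutant yeast for no effect and medium wells lacking yeast for full effect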
PfHsp90 set2: inhibits growth of yeast expressing Plasmodium falciparum Hsp90; S. cerevisiae expressing PfHsp90, BacTiter-Glo ATP, 48 h; yeast lacking PDR1 and PDR3 efflux regulators; inhibition, % at 9.4 µM; 310,000 compounds, 0.32% hits; AID 504621;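 active means every replicate shows inhibition above about 80%, whatever the replicate mean, limit read from the data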;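 further: 0% = DMSO neutral controls and 100% = 20 µM radicicol positive controls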
tim10-1 inh: inhibits growth of tim10-1 mutant yeast; 330,000 compounds, 2.2% hits; AID 463190; inhibition, % at 20 µM; S. cerevisiae tim10-1 ts strain growth, BacTiter-Glo, 24 h;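 active means inhibition of at least 40%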;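 further: mutant grown at 25 °C; 0% = DMSO wells with yeast and 100% = wells holding no yeast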
SKKanGAS inh: blocks kanamycin growth of S. pyogenes SKKanGAS strain. 300,000 compounds, 1.3% hits. AID 1662. BacTiter-Glo, 6 h. inhibition, % at 7.5 µM;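 active means mean replicate score, as percent of positive control median, at least 50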;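 further: strain carries kanamycin resistance gene driven by streptokinase promoter and grows in 40 µg/ml kanamycin; loss of luminescence reflects streptokinase promoter inhibition or plain growth inhibition; 0% = median of DMSO wells and 100% = positive control at its reference dose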
TIM10 inh: growth inhibitors of TIM10 yeast strain | 330,000 compounds, 1.4% hits | inhibition, % at 10 µM | S. cerevisiae TIM10 strain growth, BacTiter-Glo luminescence, 24 h | AID 463195;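 active means inhibition of 40% or more at the single tested concentration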;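 further: wild-type TIM10 isogenic control strain grown at permissive 25 °C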
tim23-1 confirm: tim23-1 yeast growth inhibition, confirmed; 4,400 compounds, 83% hits; inhibition, % at 20 µM; AID 463218; shares compounds with tim23-1 inh; S. cerevisiae tim23-1 growth, BacTiter-Glo luminescence, 24 h;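 active means inhibition above about 39% in either of two replicate wells at 20 µM, limit read from the data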;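 further: temperature-sensitive tim23-1 mutant grown at 25 °C; 0% = DMSO wells with yeast and 100% = medium wells without yeast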
The depositor's hits bear a star; u = inconclusive; x = no result shown.

SMILES	V-ATPase pHluor	tim23-1 inh	PfHsp90 set2	tim10-1 inh	SKKanGAS inh	TIM10 inh	tim23-1 confirm
Fc1ccc(-c2csc(Nc3ccccn3)n2)cc1	6	54*	3	18	-3	9	41*
Cc1cccc(N2C(=O)/C(=C/c3cccnc3)SC2=S)c1	-1	58*	6	38	-1	11	54*
COc1ccc(/C=C(\C#N)C(=O)Nc2cccc(C)n2)cc1	-1	5	-14	1	0	-15	x
C/C(CC(=O)Nc1ccc(F)cc1)=N\NC(=O)COc1ccccc1	-2	21	7	11	5	20	x
O=C(Nc1ccc2nc(-c3ccc4nc[nH]c4c3)[nH]c2c1)c1cccs1	-3	7	-16	8	u	0	x
CCCCS/C(N)=N/N=C/c1ccccc1O	-4	58*	25	37	13	24	66*
CCOC(=O)c1cnc(-n2nc(C)cc2C)nc1NCCc1ccccc1	-2	51*	-36	16	25	7	58*
O=C1COc2ccc(S(=O)(=O)N3CCN(c4ccccc4F)CC3)cc2N1	0	20	-2	6	-20	8	x
COCCCn1c(=O)c2sccc2n(Cc2cc(C(=O)OC)ccc2OC)c1=O	4	19	11	-4	4	15	x
Cc1ccc(-c2nnc(OCc3cccnc3)c3ccccc23)cc1	0	53*	x	30	0	-14	54*
CCc1nnc(NS(=O)(=O)c2ccc(NC(=S)NC(=O)/C=C/c3ccccc3)cc2)s1	-1	4	-23	7	20	9	x
Cc1ccccc1-c1ocnc1C(=O)Nc1ccccc1NC(=O)c1ccccn1	1	50*	-24	34	2	35	49*
COc1ccc(NC(=O)CSc2nnc(CCC(=O)Nc3ccc(C)c(Cl)c3)n2C)cc1	1	-17	4	-19	-3	-12	x
CCCCN1C(=O)C(=O)c2cc(Cl)ccc21	0	59*	0	18	x	25	55*
N#CCc1ccc(OC(=O)c2ccncc2)cc1	4	-1	-33	-8	-4	3	x
O=C(Nc1ccc(F)cc1)c1nc(S(=O)(=O)Cc2ccccc2)ncc1Cl	1	61*	96*	31	-6	3	-126
Cc1ccc(CN2C(=O)C(=O)c3cc(C)ccc32)cc1	-1	79*	9	16	x	25	84*
C=CCNC(=O)c1sccc1Oc1ccc(F)cc1[N+](=O)[O-]	-1	8	29	13	-11	14	x
O=C(OCc1cccc(F)c1)c1cc2ccccc2cc1O	-1	94*	-14	7	13	15	28
CCOC(=O)C1(C(=O)OCC)NC(=O)CC1CC(C)C (stereo not drawn)	6	x	x	x	x	x	x
COc1cccc(NC(=O)COC(=O)CC2CC3CCC2C3)c1 (stereo not drawn)	-4	56*	-14	-3	x	31	41*
O=C(Nc1ccc2nn(-c3ccccc3)nc2c1)c1cccnc1	-3	52*	17	-13	x	8	37
Cc1ccc(C)c(OCc2cc(C(=O)N3CC[C@@H]4CCCC[C@H]4C3)no2)c1	10	14	-16	7	25	13	x
CCn1c(=O)c(C(=O)NCCc2ccccc2)c(O)c2ccccc21	-7	-4	20	-7	13	11	x
Cc1ccc(/C=N/n2c(C3CCCCC3)n[nH]c2=S)cc1	2	57*	17	25	10	16	39
SMILES	V-ATPase pHluor	tim23-1 inh	PfHsp90 set2	tim10-1 inh	SKKanGAS inh	TIM10 inh	tim23-1 confirm
CCCN1C(=O)C(=O)c2cc(C)ccc21	2	18	18	-11	x	-2	x
CN(C(=O)COC(=O)c1cc2ccccc2cc1O)C1CCCCC1	6	55*	3	19	x	30	49*
Cn1c(=NC(=O)CCl)sc2ccccc21	-1	57*	-60	34	-3	13	36
CCOC(=O)N/N=C/c1ccc(N(CC)CC)cc1O	0	60*	-8	36	30	37	72*
Cc1ccc(C)c(NC(=O)CN(C)C(=O)c2cc3ccccc3oc2=O)c1	-3	12	x	6	x	9	x
COc1ccccc1-c1cn[nH]c1-c1ccc(O)cc1O	-1	-6	-13	5	-3	15	x
CCN(CC)c1ccc(C(=O)NNC(=O)CNC(=O)c2cccs2)cc1	1	14	x	13	x	8	x
CC(=O)Nc1cccc(/C(C)=N/Nc2ccc(S(=O)(=O)Nc3ccccc3C(=O)O)cc2[N+](=O)[O-])c1	-6	x	x	x	x	x	x
Cc1ccc(-c2nnc(OCc3nc4ccccc4n3C)c3ccccc23)cc1	5	52*	29	34	-3	28	50*
O=C(COC(=O)c1cncc(Br)c1)NC1CCCCCC1	-2	14	-6	7	6	-3	x
CCOc1ccc(NC(=O)CN2CCC(n3cnc4cc(F)ccc43)CC2)cc1	-4	29	-7	12	11	-11	x
Nc1nc(N)c2[nH]c(-c3ccccc3)nc2n1	1	-3	-6	-6	-1	-3	x
Cc1cccc(Nc2nc(N)c([N+](=O)[O-])c(N3CCCC(C)C3)n2)c1 (stereo not drawn)	1	50*	104*	23	22	-46	20
C#CC[N+](C)(C)C(C#Cc1ccccc1)CC=C (stereo not drawn)	-3	14	x	5	-3	4	x
Cc1ccc(NC(=S)N/N=C/c2c(Cl)cccc2Cl)c(C)c1	5	51*	34	39	20	26	40*
CC(O)c1cccc(N=Cc2ccc3ccccc3c2O)c1 (stereo not drawn)	0	54*	21	-2	0	9	42*
CCc1nnc(NS(=O)(=O)c2ccc(NC(=S)NC(=O)/C=C/c3ccc(C(C)C)cc3)cc2)s1	2	52*	-19	32	87*	26	55*
COc1ccc(C(=O)C(C)OC(=O)COc2ccccc2)cc1 (stereo not drawn)	1	-2	x	0	x	-5	x
COc1ccc(N2C(=O)CC(NCc3cccs3)C2=O)cc1 (stereo not drawn)	5	55*	-24	-4	0	1	13
CC(C)[C@H](NC(=O)[C@@H]1Cc2c([nH]c3ccccc23)C2c3ccccc3C(=O)N21)C(=O)N1CCC[C@@H]1C(=O)O (stereo partly drawn)	5	6	-4	-1	8	-4	x
Cc1ccc(NC(=O)COC(=O)c2ccco2)cc1S(=O)(=O)N1CCOCC1	-4	19	3	-2	x	7	x
CCOc1ccc(OCCSc2nc3ccccc3[nH]2)cc1	1	60*	-17	16	-11	26	32
